Bioassay records from PubChem.
JMJD2C inh = inhibitors of human GASC-1 (JMJD2C) demethylase | GST-JMJD2C(1-420) H3K9me3 demethylation, DELFIA europium | inhibition, % at 2.35 µM | 330,000 compounds, 0.069% hits | AID 2099;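 active means more than half of a compound's replicate wells show inhibition beyond 50%, single wells judged on their own value; inconclusive means some, but no more than half, of replicates pass 50% inhibition; inactive means no replicate passes 50% inhibition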;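 further: signal counts dimethyl H3K9 product captured on neutravidin plate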
Target sequence (Q9H3R0 1-420 limits assumed): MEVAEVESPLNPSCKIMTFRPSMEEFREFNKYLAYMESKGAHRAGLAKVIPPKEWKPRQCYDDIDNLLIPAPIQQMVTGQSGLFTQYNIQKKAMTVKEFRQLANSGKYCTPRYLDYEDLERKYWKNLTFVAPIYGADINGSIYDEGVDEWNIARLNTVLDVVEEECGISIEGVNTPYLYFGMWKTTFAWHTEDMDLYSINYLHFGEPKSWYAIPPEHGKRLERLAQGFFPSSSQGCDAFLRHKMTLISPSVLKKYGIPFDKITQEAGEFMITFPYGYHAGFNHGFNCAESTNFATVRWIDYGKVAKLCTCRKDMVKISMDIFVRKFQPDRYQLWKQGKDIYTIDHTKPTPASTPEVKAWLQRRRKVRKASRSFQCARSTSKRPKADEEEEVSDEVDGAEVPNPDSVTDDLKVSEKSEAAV
ALR inh = blocks human ALR sulfhydryl oxidase activity; purified ALR, DTT oxidation, H2O2 HRP-luminol luminescence; 290,000 compounds, 3.8% hits; P55789; inhibition, % (no concentration beside the values);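 active means mean replicate inhibition above about 79%, with every replicate also reaching it, limit read from the data; inconclusive means only one of the two criteria met; inactive means mean below limit and not every replicate reaching it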
Target sequence (P55789 whole entry, looked up): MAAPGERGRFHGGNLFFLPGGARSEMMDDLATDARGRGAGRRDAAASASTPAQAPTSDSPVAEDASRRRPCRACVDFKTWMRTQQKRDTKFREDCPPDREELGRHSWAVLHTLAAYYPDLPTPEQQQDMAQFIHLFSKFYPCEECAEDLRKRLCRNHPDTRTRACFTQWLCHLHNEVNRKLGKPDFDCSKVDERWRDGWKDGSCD
PfM18AAP inh = PfM18AAP enzyme inhibition; 290,000 compounds, 1.2% hits; inhibition, % at 7.35 µM; recombinant PfM18AAP, H-Glu-NHMec fluorogenic cleavage; AID 1822;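 active means inhibition above the campaign mean inhibition over all tested compounds plus 3 SD, cut at about 28% in these data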
beta cell repl = induces beta-cell replication in MIN6 cells. AID 2380. 330,000 compounds, 0.29% hits. MIN6 cells proliferation, ATPlite luminescence, 48 h; cells starved in 0.2% serum; 100% = growth in 10% serum. proliferation, % at 10 µM;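 active means compounds whose signal lies at least 3.5 SD above the mean of all wells on their plate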
Granule exo inh = lytic granule exocytosis inhibition; TALL-104 LAMP-1 surface exposure, flow cytometry; cells stimulated with thapsigargin and PMA; inhibition, % at 10 µM; 360,000 compounds, 0.66% hits;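 active means inhibition above about 55%, limit read from the data; inconclusive means no clear call, values can overlap the other calls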
SMARCA2 act = SMARCA2 function activation, primary screen; MG213 cells, MMTV-luciferase reporter, dexamethasone, overnight; activation, % at 9.1 µM; 370,000 compounds, 1% hits; in the data active means activation above about 7.8%
Of the large screens only hits and unclear results are named; the others gave an inactive call. Only some compounds are listed: those with a hit (about 5.4% of all), similar ones and a draw of the others.

COc1cc(C(NC(=O)C(F)(F)F)C2CCCC=C2c2ccccc2)cc(OC)c1OC (configuration not stated)	none (no result: JMJD2C inh, ALR inh, PfM18AAP inh, beta cell repl, Granule exo inh)
FC(F)(F)Oc1ccc(Cn2ccc3ccc(-c4ccc5ccn(Cc6ccccc6)c5c4)cc32)cc1	none (no result: JMJD2C inh, ALR inh, PfM18AAP inh, beta cell repl, Granule exo inh)
COC1=C[C@H](C(=O)NCc2ccc(Cl)cc2)C(C)C(c2ccccc2)CC1=O (some centres not stated)	none (no result: JMJD2C inh, ALR inh, PfM18AAP inh, beta cell repl, Granule exo inh)
CCO/N=C(\C)c1c(O)cc(C(C)C)n(-c2ccccc2)c1=O	none
CN(C)CCCn1c(SCC(=O)Nc2sc3c(c2C#N)CCCC3)nnc1-c1ccncc1	none
Cn1nc([N+](=O)[O-])nc1N1CCN(c2ccc(F)cc2)CC1	PfM18AAP inh 28
CCN(C(=O)[C@@H](C)[C@@H](O)c1ccc2ccccc2c1)c1ccccc1	none (no result: JMJD2C inh, ALR inh, PfM18AAP inh, beta cell repl, Granule exo inh)
Cc1cc2nc(-c3ccc(SCC(=O)Nc4nccs4)nc3)[nH]c2cc1C	none (no result: JMJD2C inh, ALR inh, beta cell repl)
COc1ccc(/C=N/Nc2cc(=O)n(C)c(=O)n2C)cc1OC	JMJD2C inh 52
CCOC(=O)C(C)/C(C)=N/NC(N)=S (configuration not stated)	ALR inh 96
COc1ccc(C(=O)OCCN(C)C2CN(Cc3cn(Cc4ccccc4Cl)nn3)S(=O)(=O)C2)cc1OC (configuration not stated)	none (no result: JMJD2C inh, ALR inh, PfM18AAP inh, beta cell repl, Granule exo inh)
Cc1ccccc1S(=O)(=O)NC1OC(=O)C(Oc2ccccc2)=C1Br (configuration not stated)	ALR inh 95
COc1ccc(-n2c(CNC(=O)COc3ccc(Cl)cc3)n[nH]c2=S)cc1	ALR inh 88.1
O=C(COc1ccccc1)Nc1nc2ccccc2[nH]1	SMARCA2 act 7.8
COc1cccc(C2CC(=O)N3CN(c4cccc(Cl)c4C)CSC3=C2C#N)c1OC (configuration not stated)	none
O=C(C[C@@H]1C[C@@H]2c3cc(NC(=O)c4ccc5c(c4)OCO5)ccc3O[C@@H]2[C@@H](CO)O1)NCc1cccnc1	none (no result: JMJD2C inh, ALR inh, PfM18AAP inh, beta cell repl, Granule exo inh)
C#CCN1C(=O)[C@]2(NCCc3c2[nH]c2ccc(OC)cc32)c2cc(F)ccc21	none (no result: JMJD2C inh, ALR inh, PfM18AAP inh, beta cell repl, Granule exo inh)
CCOc1ccc(-c2nc(CSCC(=O)NC3CCCc4ccccc43)c(C)o2)cc1 (configuration not stated)	ALR inh 95.8
CC1CC1C(=O)OCc1cc(=O)n2cc(Br)ccc2n1 (configuration not stated)	none
COCCN1C(=O)[C@H]2C[C@@]13O[C@H](C1CCCCC1)N=C3CC1c3ccccc3C[C@@]12C (some centres not stated)	none (no result: JMJD2C inh, ALR inh, PfM18AAP inh, beta cell repl, Granule exo inh)
O=C1/C(=C\c2ccc(Cl)c(Cl)c2)CN(C(=O)CCN2CCOCC2)C/C1=C/c1ccc(Cl)c(Cl)c1	Granule exo inh 65 (no result: JMJD2C inh, ALR inh, PfM18AAP inh, beta cell repl)
C[C@@H]1CN([C@@H](C)CO)C(=O)CCCn2cc(nn2)CO[C@H]1CN(C)C(=O)Nc1ccc(-c2cccs2)cc1	none (no result: JMJD2C inh, ALR inh, PfM18AAP inh, beta cell repl, Granule exo inh)
COc1cc(C=C2C(=O)C=CC2=O)ccc1O	Granule exo inh 83 (no result: JMJD2C inh, ALR inh, PfM18AAP inh, beta cell repl)
COc1cccc(-c2cc(C(C)=O)c3n(c2=O)CCC3)c1OC	none (no result: JMJD2C inh, ALR inh, PfM18AAP inh, beta cell repl, Granule exo inh)
COC(=O)CSc1ccccc1C(=O)OC	none
CC1(C(=O)OCC(=O)NC(=O)NCc2ccccc2)CC1(Cl)Cl (configuration not stated)	none
CCOC(=O)C1CSCCS(=O)(=O)N1Cc1ccc(F)cc1F (configuration not stated)	none (no result: JMJD2C inh, ALR inh, PfM18AAP inh, beta cell repl, Granule exo inh)
Cc1cc(=O)[nH]c(SCC(=O)Nc2ccc(S(=O)(=O)N3CCOCC3)cc2)n1	none (no result: ALR inh)
COc1ccccc1C(=O)NCCC(=O)N1CCN(c2ccccc2O)CC1	ALR inh 90.8 (no result: PfM18AAP inh)
O=C(CSCc1ccccc1Cl)N1CCN(c2ccccn2)CC1	ALR inh 99.1
CCN(CC)CCC(=O)N1c2ccccc2Sc2ccc(Cl)cc21	none (no result: PfM18AAP inh)
OCC(CO)(CO)NCC(O)CN1c2ccccc2Sc2ccccc21 (configuration not stated)	ALR inh 98.7 (no result: SMARCA2 act)
CC1CCc2c(sc3nc(CSc4ncn[nH]4)[nH]c(=O)c23)C1 (configuration not stated)	PfM18AAP inh 56.0
Cn1c2ccccc2c2cc(C(=O)NNC(=O)CCl)sc21	none
COc1ccc(/C=N/Nc2nc3ccccc3[nH]2)cc1OC	ALR inh 99
COC(=O)[C@]12C[C@H](CC(=O)N3CCN(C(=O)C4CC4)CC3)C(=O)N(Cc3ccc(Cl)cc3Cl)C1=C[C@H](COCc1ccccc1)O[C@@H]2C	none (no result: JMJD2C inh, ALR inh, PfM18AAP inh, beta cell repl, Granule exo inh)
CCC(=O)Nc1sc2c(c1C(N)=O)CCC2	none
C[C@@H]1C=CCCO[C@]12C(=O)N(Cc1ccccc1C(F)(F)F)c1cccc(Br)c12	none (no result: JMJD2C inh, ALR inh, PfM18AAP inh, beta cell repl, Granule exo inh)
CNC(=S)NCCc1c[nH]c2ccc(OC)cc12	ALR inh 99
COc1ccccc1C(=O)N(Cc1ccccn1)CC1CCCO1 (configuration not stated)	none (no result: JMJD2C inh, ALR inh, PfM18AAP inh, beta cell repl, Granule exo inh)
O=C1c2cc(O)c(O)cc2OC(c2ccc(O)c(O)c2)C1O (configuration not stated)	none (no result: JMJD2C inh, ALR inh, PfM18AAP inh, beta cell repl)
Cc1ccc2cc(CCl)c(Cl)nc2c1	ALR inh 98
O=C1Nc2ccccc2N=C(c2ccccc2)c2ccccc21	ALR inh 83
Cc1ccc(NC(=O)CSc2nccc(=O)[nH]2)c(S(=O)(=O)N2CCOCC2)c1	ALR inh 98
Cc1cc2[nH]c(=S)[nH]c2cc1C	ALR inh 99 (no result: beta cell repl)
COCCCN1CC(=O)N2C(c3cccc(OC)c3)c3[nH]c4ccccc4c3C[C@H]2C1=O (some centres not stated)	ALR inh 100
COc1ccccc1C(=O)NCC(=O)OCc1csc(-c2ccccc2)n1	none
N#Cc1ccc(OCCCN2CCC(C(O)(C3=CCCC3)c3ccccc3)CC2)cc1 (configuration not stated)	none (no result: JMJD2C inh, ALR inh, PfM18AAP inh, beta cell repl, Granule exo inh)
Cc1ccc(S(=O)(=O)NNC(=O)c2cccc(O)c2)cc1	PfM18AAP inh 30
Cc1ccc2cc(/C=N/Nc3nc4ccccc4[nH]3)c(Cl)nc2c1	SMARCA2 act 7.8 (no result: ALR inh, beta cell repl)
O=C(Nc1c(-c2ccc(F)c(F)c2)nc2ncccn12)C1CC1	none (no result: JMJD2C inh, ALR inh, PfM18AAP inh, beta cell repl, Granule exo inh)
COC(=O)C1=C(C)N(Cc2ccc(C(F)(F)F)cc2)C(=NCC2CC2)NC1c1ccccc1 (configuration not stated)	none (no result: JMJD2C inh, ALR inh, PfM18AAP inh, beta cell repl, Granule exo inh)
CCCNC(=O)CS(=O)Cc1nc(-c2cccc(OC)c2)oc1C (configuration not stated)	ALR inh 99
COC(=O)CSCc1nc2ccccc2[nH]c1=O	ALR inh 99
Cn1c(-c2ccc(N)cc2)nc2ccccc21	none
O=C(CCC1CCCCC1)Nc1ccccc1O	ALR inh 91
CCOc1cc(/C=N/NC(=O)C2CCCC2)ccc1O	ALR inh 99
COC(=O)[C@]12C[C@H](CC(=O)NCc3ccccc3)C(=O)N(Cc3cccc4ccccc34)C1=C[C@H](C(C)C)O[C@@H]2C1CC1	none (no result: JMJD2C inh, ALR inh, PfM18AAP inh, beta cell repl, Granule exo inh)
CCc1ccc(CCNC(=O)OCCCN2CCC3(CCC(c4ccccc4)CC3)C2=O)cc1 (configuration not stated)	none (no result: JMJD2C inh, ALR inh, PfM18AAP inh, beta cell repl, Granule exo inh)
O=C(CSc1cccc[n+]1[O-])Nc1cccc(Oc2ccccc2)c1	ALR inh 94
Cc1cc(NC(=O)CSc2nc3c(cc2C#N)CCCC3)no1	none
O=C(/C=C/c1cccc(F)c1)OCC(=O)c1ccc[nH]1	SMARCA2 act 7.9 (no result: PfM18AAP inh)
COc1ccc(C(=O)NCCC2=CCCCC2)cc1	none
